# Experimental data taken from PubChem BioAssay AID1159580 (chemical genetic matrix, 2015).
# Values joined by “and” are separate entries in the source; they are usually repeats but may differ in a detail not shown here. Equal values may be shown once. In all, about 5,500 compounds went through this assay and about 2,000 (36%) were called active. About 18% were inconclusive and are not listed. The list shows a part of the results. A number with no mark means an inactive call. Cut-off read from the data, not from the text of the source: active = normalized growth mostly below about 0.91 (no sharp cut-off); inconclusive = no clear call, values can overlap the other calls; inactive = mostly above about 0.92.
# Test: chemical genetic growth profiling, strain panel (AID 1159580);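 note: tested at 20 µM; growth read once vehicle control cultures reached saturation at 30 °C; 1 = growth at the plate median or of vehicle wells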
# Details: S. cerevisiae deletion strains, growth OD
compound,measurement,setting,value
C/C=C/CC(C)C(O)C1C(=O)NC(CC)C(=O)N(C)CC(=O)N(C)C(CC(C)C)C(=O)NC(C(C)C)C(=O)N(C)C(CC(C)C)C(=O)NC(C)C(=O)NC(C)C(=O)N(C)C(CC(C)C)C(=O)N(C)C(CC(C)C)C(=O)N(C)C(C(C)C)C(=O)N1C (stereo not given),normalized growth,"locus YAL013W, strain DEP1, stronger effect = lower value",0.998
same,normalized growth,"locus YAL021C, strain ccr4, stronger effect = lower value",1.02
same,normalized growth,"locus YAL026C, strain drs2, stronger effect = lower value",1
same,normalized growth,"locus YAL030W, strain snc1, stronger effect = lower value",1.02
same,normalized growth,"locus YAL040C, strain CLN3, stronger effect = lower value",1.04
same,normalized growth,"locus YBL061C, strain skt5, stronger effect = lower value",1.01
same,normalized growth,"locus YBR009C, strain hhf1, stronger effect = lower value",1.01
same,normalized growth,"locus YBR021W, strain FUR4, stronger effect = lower value",1.02
same,normalized growth,"locus YBR023C, strain chs3, stronger effect = lower value",1.01
same,normalized growth,"locus YBR171W, strain sec66, stronger effect = lower value",1.01
same,normalized growth,"locus YBR229C, strain ROT2, stronger effect = lower value",0.972
same,normalized growth,"locus YBR231C, strain swc5, stronger effect = lower value",1.02
same,normalized growth,"locus YBR279W, strain paf1, stronger effect = lower value",1.02
same,normalized growth,"locus YCL011C, strain gbp2, stronger effect = lower value",1.01
same,normalized growth,"locus YCL016C, strain dcc1, stronger effect = lower value",0.996
same,normalized growth,"locus YCL029C, strain bik1, stronger effect = lower value",1.01
same,normalized growth,"locus YCL061C, strain MRC1 (second series), stronger effect = lower value",0.983
same,normalized growth,"locus YCL061C, strain MRC1, stronger effect = lower value",1.02
same,normalized growth,"locus YCL069W, strain vba3, stronger effect = lower value",1.02
same,normalized growth,"locus YCR088W, strain abp1, stronger effect = lower value",1.02
same,normalized growth,"locus YDL005C, strain med2, stronger effect = lower value",1.01
same,normalized growth,"locus YDL035C, strain GPR1, stronger effect = lower value",0.979
same,normalized growth,"locus YDL040C, strain nat1, stronger effect = lower value",1.01
same,normalized growth,"locus YDL074C, strain BRE1, stronger effect = lower value",0.937
same,normalized growth,"locus YDL101C, strain DUN1, stronger effect = lower value",0.988
same,normalized growth,"locus YDL134C, strain PPH21, stronger effect = lower value",0.983
same,normalized growth,"locus YDL185W, strain tfp1, stronger effect = lower value",0.358 (active)
same,normalized growth,"locus YDL192W, strain arf1, stronger effect = lower value",1
same,normalized growth,"locus YDR001C, strain nth1, stronger effect = lower value",1.01
same,normalized growth,"locus YDR069C, strain doa4, stronger effect = lower value",1.03
same,normalized growth,"locus YDR101C, strain arx1, stronger effect = lower value",1.02
same,normalized growth,"locus YDR137W, strain rgp1, stronger effect = lower value",0.637 (active)
same,normalized growth,"locus YDR150W, strain NUM1, stronger effect = lower value",0.996
same,normalized growth,"locus YDR159W, strain sac3, stronger effect = lower value",0.993
same,normalized growth,"locus YDR162C, strain NBP2, stronger effect = lower value",0.952
same,normalized growth,"locus YDR195W, strain ref2",1.01
same,normalized growth,"locus YDR297W, strain sur2, stronger effect = lower value",1.02
same,normalized growth,"locus YDR318W, strain mcm21, stronger effect = lower value",1.03
same,normalized growth,"locus YDR334W, strain swr1, stronger effect = lower value",1.02
same,normalized growth,"locus YDR335W, strain msn5, stronger effect = lower value",1.02
same,normalized growth,"locus YDR388W, stronger effect = lower value",1.03
same,normalized growth,"locus YDR392W, strain spt3, stronger effect = lower value",0.873
same,normalized growth,"locus YDR502C, strain sam2, stronger effect = lower value",1.01
same,normalized growth,"locus YEL003W, strain gim4, stronger effect = lower value",1.02
same,normalized growth,"locus YEL037C, strain rad23, stronger effect = lower value",1.06
same,normalized growth,"locus YEL061C, strain CIN8 (second series), stronger effect = lower value",1
same,normalized growth,"locus YEL061C, strain CIN8, stronger effect = lower value",0.996
same,normalized growth,"locus YER002W, strain NOP16, stronger effect = lower value",0.966
same,normalized growth,"locus YER015W, strain faa2, stronger effect = lower value",1.02
same,normalized growth,"locus YER016W, strain bim1, stronger effect = lower value",1.02
same,normalized growth,"locus YER110C, stronger effect = lower value",1.02
same,normalized growth,"locus YER111C, strain swi4, stronger effect = lower value",0.99
same,normalized growth,"locus YER155C, strain BEM2 (second series), stronger effect = lower value",0.952
same,normalized growth,"locus YER155C, strain BEM2, stronger effect = lower value",1.03
same,normalized growth,"locus YER167W, strain BCK2, stronger effect = lower value",1.03
same,normalized growth,"locus YFR010W, strain ubp6, stronger effect = lower value",1
same,normalized growth,"locus YGL078C, strain dbp3, stronger effect = lower value",1.02
same,normalized growth,"locus YGL086W, strain mad1, stronger effect = lower value",1.02
same,normalized growth,"locus YGL167C, strain pmr1, stronger effect = lower value",1.03
same,normalized growth,"locus YGL173C, strain kem1, stronger effect = lower value",1.02
same,normalized growth,"locus YGL227W, strain vid30, stronger effect = lower value",1.02
same,normalized growth,"locus YGL240W, strain doc1, stronger effect = lower value",0.978
same,normalized growth,"locus YGL248W, strain PDE1, stronger effect = lower value",0.985
same,normalized growth,"locus YGL253W, strain hxk2, stronger effect = lower value",1.02
same,normalized growth,"locus YGR078C, strain PAC10, stronger effect = lower value",0.964 and 1.01
same,normalized growth,"locus YGR135W, strain pre9, stronger effect = lower value",0.991
same,normalized growth,"locus YGR229C, strain SMI1, stronger effect = lower value",0.937 and 1.01
same,normalized growth,"locus YGR252W, strain gcn5, stronger effect = lower value",0.913
same,normalized growth,"locus YHR013C, strain ard1, stronger effect = lower value",1.03
same,normalized growth,"locus YHR027C, strain rpn1, stronger effect = lower value",1.03
same,normalized growth,"locus YHR030C, strain SLT2, stronger effect = lower value",1.02 and 0.977
same,normalized growth,"locus YHR079C, strain IRE1 (second series), stronger effect = lower value",1.03
same,normalized growth,"locus YHR079C, strain IRE1, stronger effect = lower value",0.991
same,normalized growth,"locus YHR094C, strain hxt1, stronger effect = lower value",1.02
same,normalized growth,"locus YHR129C, strain ARP1, stronger effect = lower value",1.01
same,normalized growth,"locus YHR142W, strain chs7, stronger effect = lower value",1.02
same,normalized growth,"locus YHR200W, strain rpn10, stronger effect = lower value",1.02
same,normalized growth,"locus YIL066C, strain RNR3, stronger effect = lower value",0.986
same,normalized growth,"locus YIL073C, strain SPO22, stronger effect = lower value",1.02
same,normalized growth,"locus YIL125W, strain kgd1, stronger effect = lower value",1
same,normalized growth,"locus YIR030C, strain dcg1, stronger effect = lower value",1.02
same,normalized growth,"locus YJL092W, strain hpr5, stronger effect = lower value",1.02
same,normalized growth,"locus YJL095W, strain BCK1 (second series), stronger effect = lower value",1.03
same,normalized growth,"locus YJL095W, strain BCK1, stronger effect = lower value",0.908 and 0.989
same,normalized growth,"locus YJL115W, strain asf1, stronger effect = lower value",1.02
same,normalized growth,"locus YJL129C, strain trk1, stronger effect = lower value",1.08
same,normalized growth,"locus YJL134W, strain LCB3, stronger effect = lower value",1
same,normalized growth,"locus YJL154C, strain vps35, stronger effect = lower value",1.01
same,normalized growth,"locus YJL164C, strain tpk1, stronger effect = lower value",1.04
same,normalized growth,"locus YJL166W, strain qcr8, stronger effect = lower value",1.02
same,normalized growth,"locus YJL168C, strain set2, stronger effect = lower value",1.03
same,normalized growth,"locus YJL187C, strain SWE1 (second series), stronger effect = lower value",0.968
same,normalized growth,"locus YJL187C, strain SWE1, stronger effect = lower value",1.02
same,normalized growth,"locus YJR043C, strain POL32, stronger effect = lower value",1
same,normalized growth,"locus YJR066W, strain TOR1, stronger effect = lower value",0.959
